Results reported in PubChem BioAssay AID1159580 (chemical genetic matrix, 2015).
Values joined by “and” are separate entries in the source; they are usually repeats but may differ in a detail not shown here. Equal values may be shown once. In all, about 5,500 compounds went through this assay and about 2,000 (36%) were called active. Inconclusive results (about 18%) are left out. The list shows a part of the results. A number with no mark means an inactive call. Cut-off read from the data, not from the text of the source: active = normalized growth mostly below about 0.91 (no sharp cut-off); inconclusive = no clear call, values can overlap the other calls; inactive = mostly above about 0.92.

Assay: chemical genetic growth profiling, strain panel (AID 1159580);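 note: tested at 20 µM; growth read once vehicle control cultures reached saturation at 30 °C; 1 = growth at the plate median or of vehicle wells; lower values mean less growth of the strain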
Settings: S. cerevisiae deletion strains, growth OD

Structure (SMILES): Cc1c(O)c(O)cc2c1CC=C1[C@@]2(C)CC[C@@]2(C)C3C[C@](C)(C(=O)O)CC[C@]3(C)CC[C@]12C (stereo partly specified)
- normalized growth (locus YAL021C, strain ccr4, hits give low values): 0.711 (active)
- normalized growth (locus YAL026C, strain drs2, hits give low values): 0.422 (active)
- normalized growth (locus YAL030W, strain snc1, hits give low values): 0.541 (active)
- normalized growth (locus YBL061C, strain skt5, hits give low values): 0.533 (active)
- normalized growth (locus YBR009C, strain hhf1, hits give low values): 0.265 (active)
- normalized growth (locus YBR021W, strain FUR4, hits give low values): 1
- normalized growth (locus YBR023C, strain chs3, hits give low values): 0.471 (active)
- normalized growth (locus YBR171W, strain sec66, hits give low values): 0.842 (active)
- normalized growth (locus YBR229C, strain ROT2, hits give low values): 0.966
- normalized growth (locus YBR231C, strain swc5, hits give low values): 0.326 (active)
- normalized growth (locus YBR279W, strain paf1, hits give low values): 0.41 (active)
- normalized growth (locus YCL011C, strain gbp2, hits give low values): 0.377 (active)
- normalized growth (locus YCL016C, strain dcc1, hits give low values): 0.571 (active)
- normalized growth (locus YCL029C, strain bik1, hits give low values): 0.947
- normalized growth (locus YCL061C, strain MRC1, hits give low values): 0.635 (active)
- normalized growth (locus YCL069W, strain vba3, hits give low values): 0.668 (active)
- normalized growth (locus YCR088W, strain abp1, hits give low values): 0.738 (active)
- normalized growth (locus YDL005C, strain med2, hits give low values): 0.413 (active)
- normalized growth (locus YDL035C, strain GPR1, hits give low values): 0.872
- normalized growth (locus YDL040C, strain nat1, hits give low values): 0.738 (active)
- normalized growth (locus YDL074C, strain BRE1, hits give low values): 0.797
- normalized growth (locus YDL101C, strain DUN1, hits give low values): 0.924
- normalized growth (locus YDL185W, strain tfp1, hits give low values): 1.01
- normalized growth (locus YDL192W, strain arf1, hits give low values): 0.889 (active)
- normalized growth (locus YDR001C, strain nth1, hits give low values): 0.766 (active)
- normalized growth (locus YDR069C, strain doa4, hits give low values): 0.459 (active)
- normalized growth (locus YDR101C, strain arx1, hits give low values): 0.962
- normalized growth (locus YDR137W, strain rgp1, hits give low values): 0.269 (active)
- normalized growth (locus YDR150W, strain NUM1, hits give low values): 0.959
- normalized growth (locus YDR159W, strain sac3, hits give low values): 0.465 (active)
- normalized growth (locus YDR162C, strain NBP2, hits give low values): 0.803 (active)
- normalized growth (locus YDR195W, strain ref2): 0.548 (active)
- normalized growth (locus YDR297W, strain sur2, hits give low values): 0.479 (active)
- normalized growth (locus YDR318W, strain mcm21, hits give low values): 0.917 (active)
- normalized growth (locus YDR334W, strain swr1, hits give low values): 0.338 (active)
- normalized growth (locus YDR335W, strain msn5, hits give low values): 0.698 (active)
- normalized growth (locus YDR388W, hits give low values): 0.962
- normalized growth (locus YDR392W, strain spt3, hits give low values): 0.125 (active)
- normalized growth (locus YDR502C, strain sam2, hits give low values): 0.929
- normalized growth (locus YEL003W, strain gim4, hits give low values): 0.416 (active)
- normalized growth (locus YEL037C, strain rad23, hits give low values): 0.71 (active)
- normalized growth (locus YEL061C, strain CIN8 (second series), hits give low values): 0.701 (active)
- normalized growth (locus YEL061C, strain CIN8, hits give low values): 0.906 (active)
- normalized growth (locus YER015W, strain faa2, hits give low values): 0.491 (active)
- normalized growth (locus YER016W, strain bim1, hits give low values): 0.612 (active)
- normalized growth (locus YER110C, hits give low values): 1
- normalized growth (locus YER111C, strain swi4, hits give low values): 0.581 (active)
- normalized growth (locus YER155C, strain BEM2 (second series), hits give low values): 0.348 (active)
- normalized growth (locus YER155C, strain BEM2, hits give low values): 0.767 (active)
- normalized growth (locus YER167W, strain BCK2, hits give low values): 0.921
- normalized growth (locus YFR010W, strain ubp6, hits give low values): 0.561 (active)
- normalized growth (locus YGL078C, strain dbp3, hits give low values): 0.977
- normalized growth (locus YGL086W, strain mad1, hits give low values): 0.936
- normalized growth (locus YGL167C, strain pmr1, hits give low values): 0.738 (active)
- normalized growth (locus YGL173C, strain kem1, hits give low values): 0.31 (active)
- normalized growth (locus YGL227W, strain vid30, hits give low values): 0.854 (active)
- normalized growth (locus YGL240W, strain doc1, hits give low values): 0.605 (active)
- normalized growth (locus YGL248W, strain PDE1, hits give low values): 0.845 (active)
- normalized growth (locus YGL253W, strain hxk2, hits give low values): 0.37 (active)
- normalized growth (locus YGR135W, strain pre9, hits give low values): 0.936
- normalized growth (locus YGR252W, strain gcn5, hits give low values): 0.873
- normalized growth (locus YHR013C, strain ard1, hits give low values): 0.203 (active)
- normalized growth (locus YHR027C, strain rpn1, hits give low values): 0.45 (active)
- normalized growth (locus YHR030C, strain SLT2, hits give low values): 0.947 and 0.918
- normalized growth (locus YHR079C, strain IRE1 (second series), hits give low values): 0.976
- normalized growth (locus YHR079C, strain IRE1, hits give low values): 0.945
- normalized growth (locus YHR094C, strain hxt1, hits give low values): 0.988
- normalized growth (locus YHR129C, strain ARP1, hits give low values): 0.838 (active)
- normalized growth (locus YHR142W, strain chs7, hits give low values): 0.387 (active)
- normalized growth (locus YHR200W, strain rpn10, hits give low values): 0.964
- normalized growth (locus YIL066C, strain RNR3, hits give low values): 0.801 (active)
- normalized growth (locus YIL073C, strain SPO22, hits give low values): 0.863
- normalized growth (locus YIL125W, strain kgd1, hits give low values): 0.942
- normalized growth (locus YIR030C, strain dcg1, hits give low values): 0.958
- normalized growth (locus YJL092W, strain hpr5, hits give low values): 0.686 (active)
- normalized growth (locus YJL095W, strain BCK1 (second series), hits give low values): 0.405 (active)
- normalized growth (locus YJL095W, strain BCK1, hits give low values): 0.784 (active) and 0.865 (active)
- normalized growth (locus YJL115W, strain asf1, hits give low values): 0.741 (active)
- normalized growth (locus YJL129C, strain trk1, hits give low values): 0.482 (active)
- normalized growth (locus YJL134W, strain LCB3, hits give low values): 0.967
- normalized growth (locus YJL154C, strain vps35, hits give low values): 0.689 (active)
- normalized growth (locus YJL164C, strain tpk1, hits give low values): 0.289 (active)
- normalized growth (locus YJL166W, strain qcr8, hits give low values): 0.233 (active)
- normalized growth (locus YJL168C, strain set2, hits give low values): 0.979
- normalized growth (locus YJL187C, strain SWE1 (second series), hits give low values): 0.897
- normalized growth (locus YJL187C, strain SWE1, hits give low values): 0.457 (active)
